Test results as given in PubChem BioAssay AID1159580 (chemical genetic matrix, 2015).
The whole screen tested about 5,500 compounds, of which about 2,000 (36%) were called active. Roughly 18% stayed inconclusive and do not appear here. Cut-off read from the data, not from the text of the source: active = normalized growth mostly below about 0.91 (no sharp cut-off); inconclusive = no clear call, values can overlap the other calls; inactive = mostly above about 0.92. Some of the results follow.

Assay: chemical genetic growth profiling, strain panel (AID 1159580);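 note: tested at 20 µM; growth read once vehicle control cultures reached saturation at 30 °C; 1 = growth at the plate median or of vehicle wells; lower values mean less growth of the strain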
Settings: growth OD

Measured: normalized growth

CO[C@@]1(NC(=O)CSCC#N)C(=O)N2C(C(=O)O)=C(CSc3nnnn3C)CSC21 (some centres not stated)
inactive: S. cerevisiae deletion strains, locus YJR075W, strain HOC1, hits give low values 1.01 | S. cerevisiae deletion strains, locus YKL009W, strain mrt4, hits give low values 1.04 | S. cerevisiae deletion strains, locus YKL068W, hits give low values 1.02 | S. cerevisiae deletion strains, locus YKL085W, strain MDH1 (second series), hits give low values 1.03 | S. cerevisiae deletion strains, locus YKL085W, strain MDH1, hits give low values 1.03 | S. cerevisiae deletion strains, locus YKL160W, strain elf1, hits give low values 0.959 | S. cerevisiae deletion strains, locus YKL190W, strain CNB1, hits give low values 0.995 | S. cerevisiae deletion strains, locus YKR001C, strain vps1, hits give low values 1.04 | S. cerevisiae deletion strains, locus YKR026C, strain gcn3, hits give low values 0.996 | S. cerevisiae deletion strains, locus YKR091W, strain srl3, hits give low values 0.982 | S. cerevisiae deletion strains, locus YLL001W, strain dnm1, hits give low values 0.96 | S. cerevisiae deletion strains, locus YLL026W, hits give low values 0.986 | S. cerevisiae deletion strains, locus YLL041C, strain sdh2, hits give low values 0.978 | S. cerevisiae deletion strains, locus YLR027C, strain aat2, hits give low values 0.99 | S. cerevisiae deletion strains, locus YLR039C, strain RIC1, hits give low values 1.07 | S. cerevisiae deletion strains, locus YLR058C, strain SHM2, hits give low values 1.01 | S. cerevisiae deletion strains, locus YLR102C, strain apc9, hits give low values 1.04 | S. cerevisiae deletion strains, locus YLR113W, strain HOG1, hits give low values 0.96 | S. cerevisiae deletion strains, locus YLR221C, strain rsa3, hits give low values 0.98 | S. cerevisiae deletion strains, locus YLR258W, strain gsy2, hits give low values 0.98 | S. cerevisiae deletion strains, locus YLR262C, strain YPT6 (second series), hits give low values 0.981 | S. cerevisiae deletion strains, locus YLR262C, strain YPT6, hits give low values 1.09 | S. cerevisiae deletion strains, locus YLR268W, strain sec22, hits give low values 1.02 | S. cerevisiae deletion strains, locus YLR320W, strain mms22, hits give low values 0.953 | S. cerevisiae deletion strains, locus YLR330W, strain CHS5, hits give low values 1.01 | S. cerevisiae deletion strains, locus YLR342W, strain FKS1 (second series), hits give low values 1.01 | S. cerevisiae deletion strains, locus YLR342W, strain FKS1, hits give low values 0.967 | S. cerevisiae deletion strains, locus YLR357W, strain rsc2, hits give low values 0.915 | S. cerevisiae deletion strains, locus YLR370C, strain arc18, hits give low values 0.984 | S. cerevisiae deletion strains, locus YLR371W, strain rom2, hits give low values 1.04 | S. cerevisiae deletion strains, locus YLR384C, strain iki3, hits give low values 1 | S. cerevisiae deletion strains, locus YLR418C, strain cdc73, hits give low values 1.04 | S. cerevisiae deletion strains, locus YML016C, strain PPZ1, hits give low values 1.01 | S. cerevisiae deletion strains, locus YML032C, strain rad52, hits give low values 1.05 | S. cerevisiae deletion strains, locus YML120C, strain ndi1, hits give low values 0.988 | S. cerevisiae deletion strains, locus YML124C, strain tub3, hits give low values 1.02 | S. cerevisiae deletion strains, locus YMR058W, strain fet3, hits give low values 1.01 | S. cerevisiae deletion strains, locus YMR078C, strain ctf18, hits give low values 1.03 | S. cerevisiae deletion strains, locus YMR125W, strain sto1, hits give low values 1.01 | S. cerevisiae deletion strains, locus YMR129W, hits give low values 0.995 | S. cerevisiae deletion strains, locus YMR205C, strain PFK2, hits give low values 0.965 | S. cerevisiae deletion strains, locus YMR223W, strain ubp8, hits give low values 1.04 | S. cerevisiae deletion strains, locus YMR231W, strain pep5, hits give low values 0.985 | S. cerevisiae deletion strains, locus YMR263W, strain SAP30, hits give low values 1.01 | S. cerevisiae deletion strains, locus YMR307W, strain GAS1, hits give low values 1.05 | S. cerevisiae deletion strains, locus YNL067W, strain RPL9B, hits give low values 1.01 | S. cerevisiae deletion strains, locus YNL071W, strain lat1, hits give low values 0.991 | S. cerevisiae deletion strains, locus YNL128W, strain TEP1, hits give low values 1.02 | S. cerevisiae deletion strains, locus YNL153C, strain GIM3, hits give low values 1.01 | S. cerevisiae deletion strains, locus YNL183C, strain NPR1, hits give low values 0.926 | S. cerevisiae deletion strains, locus YNL209W, strain ssb2, hits give low values 0.988 | S. cerevisiae deletion strains, locus YNL233W, strain BNI4, hits give low values 1.02 | S. cerevisiae deletion strains, locus YNL248C, strain rpa49, hits give low values 0.973 | S. cerevisiae deletion strains, locus YNL250W, strain rad50, hits give low values 1.05 | S. cerevisiae deletion strains, locus YNL271C, strain bni1, hits give low values 1.04 | S. cerevisiae deletion strains, locus YNL298W, strain CLA4, hits give low values 1.04 | S. cerevisiae deletion strains, locus YNL307C, strain MCK1, hits give low values 1.04 | S. cerevisiae deletion strains, locus YNL322C, strain KRE1 (second series), hits give low values 0.959 | S. cerevisiae deletion strains, locus YNL322C, strain KRE1, hits give low values 1.02 | S. cerevisiae deletion strains, locus YNR049C, strain mso1, hits give low values 0.975 | S. cerevisiae deletion strains, locus YNR052C, strain pop2, hits give low values 1.05 | S. cerevisiae deletion strains, locus YOL006C, strain TOP1, hits give low values 1.03 | S. cerevisiae deletion strains, locus YOL012C, strain htz1 1.23 | S. cerevisiae deletion strains, locus YOL147C, strain pex11, hits give low values 1.03 | S. cerevisiae deletion strains, locus YOR001W, strain rrp6, hits give low values 1.01 | S. cerevisiae deletion strains, locus YOR061W, strain CKA2, hits give low values 1.01 | S. cerevisiae deletion strains, locus YOR069W, strain VPS5, hits give low values 1.01 | S. cerevisiae deletion strains, locus YOR070C, strain gyp1, hits give low values 0.989 | S. cerevisiae deletion strains, locus YOR080W, strain dia2, hits give low values 0.997 | S. cerevisiae deletion strains, locus YOR083W, strain WHI5, hits give low values 0.913 | S. cerevisiae deletion strains, locus YOR106W, strain vam3, hits give low values 0.968 | S. cerevisiae deletion strains, locus YOR136W, strain idh2, hits give low values 1.04 | S. cerevisiae deletion strains, locus YOR144C, strain elg1, hits give low values 1.02 | S. cerevisiae deletion strains, locus YOR184W, strain ser1, hits give low values 1.05 | S. cerevisiae deletion strains, locus YOR231W, strain MKK1, hits give low values 0.976 | S. cerevisiae deletion strains, locus YOR265W, strain rbl2, hits give low values 0.974 | S. cerevisiae deletion strains, locus YOR270C, strain vph1, hits give low values 0.993 | S. cerevisiae deletion strains, locus YOR290C, strain snf2, hits give low values 0.966 | S. cerevisiae deletion strains, locus YOR316C, strain cot1, hits give low values 1.03 | S. cerevisiae deletion strains, locus YPL051W, strain arl3, hits give low values 0.98 | S. cerevisiae deletion strains, locus YPL055C, strain LGE1, hits give low values 1.05 | S. cerevisiae deletion strains, locus YPL078C, strain atp4, hits give low values 0.98 | S. cerevisiae deletion strains, locus YPL106C, strain sse1, hits give low values 0.948 | S. cerevisiae deletion strains, locus YPL240C, strain hsp82, hits give low values 0.997 | S. cerevisiae deletion strains, locus YPL241C, strain CIN2, hits give low values 1.01 | S. cerevisiae deletion strains, locus YPL256C, strain CLN2, hits give low values 1 | S. cerevisiae deletion strains, locus YPR119W, strain clb2, hits give low values 1.04 | S. cerevisiae deletion strains, locus YPR141C, strain kar3, hits give low values 1.05 | S. cerevisiae deletion strains, locus YPR163C, strain tif3, hits give low values 1.03 | S. cerevisiae deletion strains, locus YPR167C, strain met16, hits give low values 1.04 | S. cerevisiae deletion strains, strain wtn01, hits give low values 1.02 | S. cerevisiae strains, strain wild type, hits give low values 1.01
